Records with an inconclusive call do not appear. Entries that show only a call come without a potency. Some structures have more than one record in an assay (separate samples or runs), and their calls can disagree. Calls of active or inactive are those of the source. Calls come from the whole dose curve.
What was measured:
[1] = target: Acetylcholinesterase (Homo sapiens) (UniProt P22303); assay: Acetylcholinesterase (AChE) small molecule antagonists: colormetric cell-based qHTS assay (AID 1347395); note: nearly all actives have a fitted effect of over 30% in size; note: potency is the fitted concentration of half-maximal effect
Sequence of Acetylcholinesterase (Homo sapiens) (P22303 whole entry, looked up): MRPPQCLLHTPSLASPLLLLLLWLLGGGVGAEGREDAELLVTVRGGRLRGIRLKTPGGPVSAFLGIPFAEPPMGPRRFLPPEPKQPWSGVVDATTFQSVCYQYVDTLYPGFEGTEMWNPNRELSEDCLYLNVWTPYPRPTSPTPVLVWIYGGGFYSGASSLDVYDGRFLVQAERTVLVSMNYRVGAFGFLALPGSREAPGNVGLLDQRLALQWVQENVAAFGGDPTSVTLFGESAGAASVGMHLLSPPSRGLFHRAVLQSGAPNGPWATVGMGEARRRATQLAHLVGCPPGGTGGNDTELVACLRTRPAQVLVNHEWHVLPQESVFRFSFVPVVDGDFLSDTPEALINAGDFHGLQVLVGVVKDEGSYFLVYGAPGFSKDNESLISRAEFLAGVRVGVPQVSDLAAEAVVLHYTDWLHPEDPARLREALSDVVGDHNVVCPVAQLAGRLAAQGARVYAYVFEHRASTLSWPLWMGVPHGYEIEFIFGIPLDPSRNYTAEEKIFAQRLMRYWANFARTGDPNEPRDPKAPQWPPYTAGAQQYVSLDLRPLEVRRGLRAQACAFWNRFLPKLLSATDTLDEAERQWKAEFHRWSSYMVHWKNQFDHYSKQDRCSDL
In short: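 After overnight attachment at 37 C, SH-SY5Y cells get 30 min compound exposure; detection cocktail (acetylthiocholine, DTNB) then incubates 90 min at 37 C, and absorbance reflects AChE-generated thiocholine.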

[2] = target: Acetylcholinesterase (Homo sapiens) (UniProt P22303); assay: Acetylcholinesterase (AChE) small molecule antagonists: enzyme-based qHTS assay (AID 1347397); conditions: Potency: AChE enzyme activity inhibition; outcome: AChE enzyme activity inhibition; note: nearly all actives have a fitted effect of over 55% in size
In short: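 Colorimetric DTNB read-out of thiocholine released from acetylthiocholine by recombinant human AChE (50 mU/mL as dispensed). Compounds were preincubated 30 min at RT before substrate/DTNB addition, with a 10 min RT reaction.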

[3] = target: Acetylcholinesterase (Homo sapiens) (UniProt P22303); assay: Acetylcholinesterase (AChE) small molecule antagonists: fluorescence cell-based qHTS assay (AID 1347398); conditions: Potency: AChE activity; outcome: AChE activity; note: nearly all actives have a fitted effect of over 50% in size
In short: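 SH-SY5Y, 2,000 cells/well, attached overnight; cmpd 30 min 37 C; acetylthiocholine/Thiolite Green cocktail 40 min RT; fluorescence Ex/Em 490/520 nm.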

[4] = target: Acetylcholinesterase (Homo sapiens) (UniProt P22303); assay: Acetylcholinesterase (AChE) small molecule antagonists: enzyme-based qHTS assay with human liver microsomes (AID 1347399); conditions: Potency: qHTS inhibition; outcome: qHTS inhibition; note: nearly all actives have a fitted effect of over 60% in size
In short: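 Recombinant human AChE (50 mU/mL in the enzyme mix) and human liver microsomes (0.25 mg/mL final) were preincubated with compound and NADPH (0.25 mg/mL final) for 30 min at 37 C. Acetylthiocholine/DTNB was then added; thiocholine was read colorimetrically after 10 min at room temperature.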

Row | SMILES | Potency [1] | Potency [2] | Potency [3] | Potency [4] | activity, negative = inhibition [1] | activity change, negative = inhibition [2] | activity change, negative = inhibition [3] | activity change, negative = inhibition [4]
1 | COC(Cc1ccccc1)OC | inactive | inactive | inactive | inactive | – | – | – | –
2 | CO[C@H]1O[C@H](CO)[C@@H](O)[C@H](O)[C@H]1O | inactive | inactive | inactive | inactive | – | – | – | –
3 | C[C@H](N)[C@H](O)c1cccc(O)c1 | inactive | inactive | inactive | inactive | – | – | – | –
4 | C[C@]12C=CC(=O)C=C1CC[C@@H]1[C@@H]2[C@@H](O)C[C@@]2(C)[C@H]1CC[C@]2(O)C(=O)CO | inactive | inactive | inactive | inactive | – | – | – | –
5 | CCOC(=O)c1ccc(C)cc1 | inactive | inactive | inactive | inactive | – | – | – | –
6 | O=NN(CCCl)C(=O)NCCCl | inactive | inactive | inactive | inactive | – | – | – | –
7 | CCNc1nc(NC(C)(C)C)nc(OC)n1 | inactive | inactive | inactive | inactive | – | – | – | –
8 | NC(CSCC(=O)O)C(=O)O (stereo not given) | inactive | inactive | inactive | inactive | – | – | – | –
9 | Nc1c(S(=O)(=O)O)cc(Br)c2c1C(=O)c1ccccc1C2=O | inactive | inactive | inactive | inactive | – | – | – | –
10 | CC1=CCC(O)(C(C)C)CC1 (stereo not given) | inactive | inactive | inactive | inactive | – | – | – | –
11 | CC(C)[C@H](N)C(=O)OCCOCn1cnc2c(=O)[nH]c(N)nc21 | inactive | inactive | inactive | inactive | – | – | – | –
12 | COC(=O)c1ccc2cc(C(=O)OC)ccc2c1 | – | – | – | – | 3.17% [at 23.6 µM] (inactive) | -0.273% [at 23.6 µM] (inactive) | -7.2% [at 23.8 µM] (inactive) | -4.52% [at 23.6 µM] (inactive)
13 | CC(C)C/C=C(\C=O)c1ccccc1 | inactive | inactive | inactive | inactive | – | – | – | –
14 | CCN1C=CN(C)C1C (stereo not given) | inactive | inactive | inactive | inactive | – | – | – | –
15 | OC[C@H]1O[C@@H](n2cnc3c(=S)nc[nH]c32)[C@H](O)[C@@H]1O | inactive | inactive | inactive | inactive | – | – | – | –
16 | CC(C)(C)CC(C)(C)c1ccccc1O | inactive | inactive | inactive | inactive | – | – | – | –
17 | C=CCc1cc(OC)c(O)c(C(=O)NCCO)c1 | inactive | inactive | inactive | inactive | – | – | – | –
18 | CC(=O)O[C@]1(C(C)=O)CC[C@H]2[C@@H]3C[C@H](C)C4=CC(=O)CC[C@]4(C)[C@H]3CC[C@@]21C | inactive | inactive | inactive | inactive | – | – | – | –
19 | O=Cc1ccc(CO)o1 | inactive | inactive | inactive | inactive | – | – | – | –
20 | CC(=O)Nc1ccc(CC(=O)O)cc1 | inactive | inactive | inactive | inactive | – | – | – | –

Row | SMILES | Potency [1] | Potency [2] | Potency [3] | Potency [4] | activity, negative = inhibition [1] | activity change, negative = inhibition [2] | activity change, negative = inhibition [3] | activity change, negative = inhibition [4]
21 | N[C@@H](Cc1cc(I)c(Oc2cc(I)c(O)c(I)c2)c(I)c1)C(=O)O | inactive | inactive | inactive | inactive | – | – | – | –
22 | NC(=O)OCC(COC(N)=O)c1ccccc1 | inactive | inactive | inactive | inactive | – | – | – | –
23 | CN1C[C@@H]2C[C@H]1CN2c1cc2c(cc1F)c(=O)c(C(=O)O)cn2C1CC1 | – | – | – | – | 1.26% [at 23.6 µM] (inactive) | -0.543% [at 23.6 µM] (inactive) | 1.64% [at 23.8 µM] (inactive) | 0.0665% [at 23.6 µM] (inactive)
24 | C/C(=C(\CCOP(=O)(O)O)SC(=O)c1ccccc1)N(C=O)Cc1cnc(C)nc1N | – | – | – | – | -0.469% [at 10.5 µM] (inactive) | 0.584% [at 10.5 µM] (inactive) | 5.35% [at 10.5 µM] (inactive) | -1.26% [at 10.5 µM] (inactive)
25 | CCOC(=O)C1OC1c1ccccc1 (stereo not given) | inactive | inactive | inactive | inactive | – | – | – | –
26 | C[C@H](NC(CCc1ccccc1)C(=O)O)C(=O)N1CCC[C@H]1C(=O)O (stereo not given in full) | inactive | inactive | inactive | inactive | – | – | – | –
27 | C=C(C)CC(C)(C)C | inactive | inactive | inactive | inactive | – | – | – | –
28 | O=C(Oc1ccccc1)c1ccccc1O | inactive | inactive | inactive | inactive | – | – | – | –
29 | CC(O)CN(CCN(CC(C)O)CC(C)O)CC(C)O (stereo not given) | inactive | inactive | inactive | inactive | – | – | – | –
30 | C/C=C/C(=O)C1=C(C)CCCC1(C)C | inactive | inactive | inactive | inactive | – | – | – | –
31 | CCc1cc(Cc2cc(CC)cc(C(C)(C)C)c2O)c(O)c(C(C)(C)C)c1 | inactive | inactive | inactive | inactive | – | – | – | –
32 | O=C(O)CCCC(=O)O | 6.21 µM (active) and inactive | inactive | inactive | inactive | – | – | – | –
33 | Clc1sc(Cl)c(Cl)c1Cl | inactive | inactive | inactive | inactive | – | – | – | –
34 | CC(CO)c1ccccc1 (stereo not given) | inactive | inactive | inactive | inactive | – | – | – | –
35 | Oc1ccc2c(c1)OC[C@@H](N1CCC(O)(c3ccc(F)cc3)CC1)[C@H]2O | inactive | inactive | inactive | inactive | – | – | – | –
36 | OC1CCCCCCCCCCC1 | inactive | inactive | inactive | inactive | – | – | – | –
37 | C=CC(C)CCC=C(C)C (stereo not given) | inactive | inactive | inactive | inactive | – | – | – | –
38 | CC(C)Cc1ccc(C(C)C(=O)O)cc1 (stereo not given) | inactive | inactive | inactive | inactive | – | – | – | –
39 | CO[Si](OC)(OC)c1ccccc1 | inactive | inactive | inactive | inactive | – | – | – | –
40 | C=CCCCCCCCCO | inactive | inactive | inactive | inactive | – | – | – | –

Row | SMILES | Potency [1] | Potency [2] | Potency [3] | Potency [4] | activity, negative = inhibition [1] | activity change, negative = inhibition [2] | activity change, negative = inhibition [3] | activity change, negative = inhibition [4]
41 | CCCCc1nc(Cl)c(CO)n1Cc1ccc(-c2ccccc2-c2nn[nH]n2)cc1 | inactive | inactive | inactive | inactive | – | – | – | –
42 | CCC(O)OC(O)CC (stereo not given) | inactive | inactive | inactive | inactive | – | – | – | –
43 | CC(=O)c1ccc(OCC(=O)N2CCCCC2)cc1 | inactive | inactive | inactive | inactive | – | – | – | –
44 | CCC(C)(C)C1CCC(O)CC1 (stereo not given) | inactive | inactive | inactive | inactive | – | – | – | –
45 | CCCCCCCCCC=O | inactive | inactive | inactive | inactive | – | – | – | –
46 | CC(C)N(c1ccccc1)C(C)C | inactive | inactive | inactive | inactive | – | – | – | –
47 | CCCCCCCCCCCCCCCCCCO | inactive | inactive | inactive | inactive | – | – | – | –
48 | CCOC(=O)CCCCCCCCC(=O)OCC | inactive | inactive | inactive | inactive | – | – | – | –
49 | O=C(O)CCCCC(=O)O | inactive | inactive | inactive | inactive | – | – | – | –
50 | NC(=O)c1ncn([C@@H]2O[C@H](CO)[C@@H](O)[C@H]2O)n1 | inactive | inactive | inactive | inactive | – | – | – | –
51 | CCN(CC)S(=O)(=O)c1ccc(C(=O)O)cc1 | inactive | inactive | inactive | inactive | – | – | – | –
52 | OCCCCCCCl | inactive | inactive | inactive | inactive | – | – | – | –
53 | CC(C)CCO | inactive | inactive | inactive | inactive | – | – | – | –
54 | Nc1ccc(C(=O)Oc2ccccc2)c(O)c1 | inactive | inactive | inactive | inactive | – | – | – | –
55 | Cc1cccc(C)c1C | inactive | inactive | inactive | inactive | – | – | – | –
56 | CO[C@@]1(NC(=O)CSC[C@@H](N)C(=O)O)C(=O)N2C(C(=O)O)=C(CSc3nnnn3C)CS[C@@H]21 | inactive | inactive | inactive | inactive | – | – | – | –
57 | CCNC(=O)/C=C/c1cccc(Br)c1 | inactive | inactive | inactive | inactive | – | – | – | –
58 | CN(C)c1ccc(C(c2ccccc2)c2ccc(N(C)C)cc2)cc1 | inactive | inactive | inactive | inactive | – | – | – | –
59 | CC1=CC(=O)CCC1 | inactive | inactive | inactive | inactive | – | – | – | –
60 | O=C(COc1ccc(Cl)cc1)N1CCN(Cc2ccc3c(c2)OCO3)CC1 | inactive | inactive | inactive | inactive | – | – | – | –

Reference: PubChem BioAssay (Tox21)
